In PubChem BioAssay (Tox21):
Records with an inconclusive call do not appear. The source made the active and inactive calls. Unless noted, calls come from the whole dose curve; as a rule, active = well fitted curve in the direction sought with a large enough effect in the repeat runs; inconclusive = weak or mixed curves; inactive = no such curve, though single readings can be large; an effect the other way counts as inactive or inconclusive.

Experiments:
[1] = target: Retinoic acid receptor RXR-alpha (Homo sapiens) (UniProt P19793); assay: qHTS assay to identify small molecule agonists of the RXR signaling pathway (AID 1159527; calls by dose curve; note: nearly all actives have a fitted effect of over 35% in size)
Method in brief: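 Reporter activation is measured as beta-lactamase activity via FRET substrate cleavage (emission 460/530 nm) in HEK 293T cells expressing an RXR-alpha-driven bla construct, following 16 hr compound exposure at 37 C.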

[2] = qHTS assay to identify small molecule agonists of the RXR signaling pathway - cell viability counter screen (AID 1159529); note: series mostly up to about 77 µM; nearly all actives have a fitted effect of over 50% in size
Method in brief: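 Tox21 10K compounds were tested for cytotoxicity against GeneBLAzer RXR-alpha HEK 293T cells grown in 2% charcoal-stripped FBS. Exposure lasted 16 hr at 37 C, 5% CO2; viability read by CellTiter-Glo luminescence.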

[3] = qHTS assay to identify small molecule antagonists of the retinoid acid receptor (RAR) signaling pathway - cell viability counter screen (AID 1159551); note: nearly all actives have a fitted effect of over 35% in size
Method in brief: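 Cytotoxicity counter screen in C3RL4 cells: 6 h compound exposure with 1 uM retinol (final), viability from cellular ATP by luminescence.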

[4] = qHTS assay to identify small molecule antagonists of the retinoic acid receptor (RAR) signaling pathway (AID 1159552; note: nearly all actives have a fitted effect of over 50% in size)
Method in brief: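 Overnight-plated C3RL4 reporter cells get compound, then retinol to 1 uM final; plates sit 6 hr at 37 C, 5% CO2. A luciferase reagent is added and light output recorded after 30 min at room temperature.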

[5] = qHTS assay to identify small molecule agonists of the retinoic acid receptor (RAR) signaling pathway (AID 1159553)
Method in brief: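 Agonist activity was scored in C3RL4 cells bearing a retinoic acid response element luciferase construct. Cells were treated with compounds for 6 hr at 37 C, and luciferase signal was measured as luminescence.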

[6] = qHTS assay to identify small molecule antagonists of the estrogen related receptor (ERR) signaling pathway from Tox21 library - cell viability counter screen (AID 1224834); note: nearly all actives have a fitted effect of over 30% in size
Method in brief: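 Cytotoxicity of test substances is gauged in the same ERR cells used for the antagonist screen, after 17.5 h of compound treatment at 37 C, by CellTiter-Fluor fluorescence measured after 30 min.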

[7] = target: Luciferin 4-monooxygenase (Photinus pyralis) (UniProt P08659); assay: qHTS assay to identify small molecule inhibitors of firefly luciferase (AID 1224835); note: series mostly up to about 120 µM; nearly all actives have a fitted effect of over 25% in size
Method in brief: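 Quantitative HTS format; KM concentrations of both substrates. Purified P. pyralis FLuc activity quantified from luminescence images.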

[8] = qHTS assay to identify small molecule agonists of the constitutive androstane receptor (CAR) signaling pathway - cell viability counter screen (AID 1224836); note: series mostly up to about 92 µM; nearly all actives have a fitted effect of over 45% in size
Method in brief: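 Fluorescence from CellTiter-Fluor indicates live cells after 23 h exposure. The human hepatoma line expresses hCAR and a CYP2B6-2.2kb reporter. Incubation medium contains 0.75 uM PK11195 (final).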

[9] = qHTS assay to identify small molecule antagonists of the constitutive androstane receptor (CAR) signaling pathway - cell viability counter screen (AID 1224837); note: series mostly up to about 92 µM; nearly all actives have a fitted effect of over 45% in size
Method in brief: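 Multiplexed cytotoxicity read-out for the CAR antagonist screen: double-stable HepG2-CYP2B6-hCAR cells co-treated with 50 nM CITCO (final) and compound over 15 concentrations, incubated 23 hr, then assessed by CellTiter-Fluor fluorescence.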

[10] = target: Nuclear receptor subfamily 1 group I member 3 (Homo sapiens) (UniProt Q14994); assay: qHTS assay to identify small molecule antagonists of the constitutive androstane receptor (CAR) signaling pathway (AID 1224838); note: nearly all actives have a fitted effect of over 40% in size
Method in brief: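 Compounds were titrated across 15 concentrations onto HepG2 cells double-stably expressing hCAR and a CYP2B6-2.2kb reporter, together with 50 nM CITCO (final). After 24 h at 37 C, luciferase activity was measured by luminescence.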

[11] = target: Nuclear receptor subfamily 1 group I member 3 (Homo sapiens) (UniProt Q14994); assay: qHTS assay to identify small molecule agonists of the constitutive androstane receptor (CAR) signaling pathway (AID 1224839);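 note: HepG2 cells stably carrying human CAR and a CYP2B6 luciferase reporter; series mostly up to about 92 µM; nearly all actives have a fitted effect of over 15% in size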
Method in brief: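 Stable hCAR/CYP2B6-2.2kb HepG2 line in DMEM with 10% FBS; compounds (15 concentrations) and 0.75 uM PK11195 final, 24 h at 37 C/5% CO2, then ONE-Glo luminescence after 30 min.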

[12] = qHTS assay to identify small molecule antagonists of the estrogen related receptor signaling pathway with the pleiotropic PPARgamma coactivator (PGC) from Tox21 10K library - cell viability counter screen (AID 1224840; active = well fitted cell-killing curve with a large enough effect in the repeat runs, not every such curve was filed as active; note: nearly all actives have a fitted effect of over 40% in size)
Method in brief: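 Step one, plate 2,000 PGC/ERR cells per well; step two, incubate 6 h at 37 C/5% CO2; step three, pin-transfer compounds; step four, incubate 17.5 h; step five, add CellTiter-Fluor and read fluorescence after 30 min.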

[13] = qHTS assay to identify small molecule antagonists of the estrogen related receptor signaling pathway with the pleiotropic PPARgamma coactivator (PGC) from Tox21 10K library (AID 1224841; call rule not given here; note: series mostly up to about 92 µM; actives are mostly falling curves and most rising ones were filed inactive; nearly all actives have a fitted effect of over 50% in size)
Method in brief: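 Antagonism in this quantitative HTS is taken from loss of luciferase signal in PGC/ERR cells. Cells (2,000/well) are treated with compounds in DMSO after a 6 h settling period and read by One-Glo luminescence after 18 h.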

[14] = qHTS assay to identify small molecule agonists of the estrogen related receptor signaling pathway with the pleiotropic PPARgamma coactivator (PGC) from Tox21 10K library (AID 1224842); note: nearly all actives have a fitted effect of over 15% in size
Method in brief: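 PGC/ERR reporter cells (NTP line) were seeded 2,000 per well, rested 6 h at 37 C/5% CO2, then pin-dosed with compounds in DMSO for 18 h at 37 C; luciferase read by One-Glo luminescence after 30 min at room temperature.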

[15] = qHTS assay to identify small molecule antagonists of the estrogen related receptor (ERR) signaling pathway - cell viability counter screen (AID 1224818);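 note: series mostly up to about 46 µM; viability measured after 17.5 h of compound exposure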
Method in brief: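 Cells carrying the ERR pathway reporter were seeded and incubated for 6 hours before compound addition. After a 17.5-hour exposure at 37 C, live-cell protease activity was measured by CellTiter-Fluor fluorescence following 30 minutes of incubation.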

[16] = qHTS assay to identify small molecule agonists of the estrogen related receptor (ERR) signaling pathway (AID 1224820)
Method in brief: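 Quantitative HTS of the LOPAC library used NTP ERR reporter cells treated 18 h at 37 C. Signal is luminescence after One-Glo addition and a 30 min room-temperature incubation.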

[17] = system: estrogen-related receptor alpha (ERRalpha) with PGC-1alpha coactivator, human; assay: qHTS assay to identify small molecule antagonists of the estrogen related receptor signaling pathway with the pleiotropic PPARgamma coactivator (PGC) (AID 1224821; calls by dose curve;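 note: series mostly up to about 46 µM; lower luminescence signal means antagonism of PGC/ERR signalling; nearly all actives have a fitted effect of over 50% in size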)
Method in brief: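 Quantitative HTS for antagonism: PGC/ERR cells received compounds after 6 h attachment and were incubated 18 h at 37 C, with luminescence (One-Glo) as the endpoint.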

[18] = qHTS assay to identify small molecule antagonists of the estrogen related receptor signaling pathway with the pleiotropic PPARgamma coactivator (PGC) cell viability counter screen (AID 1224822;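 note: series mostly up to about 46 µM; viability read after 17.5 h compound exposure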)
Method in brief: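 Seed PGC/ERR cells (2,000/well); incubate 6 h at 37 C/5% CO2; pin-transfer compounds in DMSO; incubate 17.5 h at 37 C; add CellTiter-Fluor; after 30 min read fluorescence.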

[19] = qHTS assay to identify small molecule agonists of the estrogen related receptor signaling pathway with the pleiotropic PPARgamma coactivator (PGC) (AID 1224823)
Method in brief: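 Cell-based luciferase assay in the NTP-supplied PGC/ERR line, 2,000 cells/well; 18 h compound exposure at 37 C, luminescence after One-Glo.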

[20] = target: Thyrotropin receptor (Homo sapiens) (UniProt P16473); assay: qHTS assay to identify small molecule agonists of the thyroid stimulating hormone receptor (TSHR) signaling pathway (AID 1224843; calls by dose curve; note: nearly all actives have a fitted effect of over 45% in size)
Method in brief: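 TSHR-expressing HEK293 cells (800 per well) were exposed to compounds for 30 min at room temperature. cAMP was then detected by HTRF competition with cAMP-d2 and anti-cAMP cryptate, read after 1 h at room temperature. Fifteen concentrations, triplicate.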
% is set by controls: 0 for no effect and ±100 for the full control effect.

Retinoic acid receptor RXR-alpha (Homo sapiens), sequence (P19793 whole entry, looked up): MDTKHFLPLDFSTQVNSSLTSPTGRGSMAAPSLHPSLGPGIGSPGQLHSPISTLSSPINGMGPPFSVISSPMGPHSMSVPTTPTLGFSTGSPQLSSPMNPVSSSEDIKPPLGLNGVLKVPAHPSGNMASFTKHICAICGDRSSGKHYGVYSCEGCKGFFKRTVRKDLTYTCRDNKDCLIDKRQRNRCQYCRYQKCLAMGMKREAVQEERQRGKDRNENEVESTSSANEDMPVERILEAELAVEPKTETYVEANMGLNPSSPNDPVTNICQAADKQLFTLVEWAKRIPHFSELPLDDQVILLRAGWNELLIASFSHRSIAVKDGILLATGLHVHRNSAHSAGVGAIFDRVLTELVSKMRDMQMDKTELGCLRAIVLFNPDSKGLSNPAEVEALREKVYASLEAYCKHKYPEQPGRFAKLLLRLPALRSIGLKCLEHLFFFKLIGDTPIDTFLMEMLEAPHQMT
Thyrotropin receptor (Homo sapiens), sequence (P16473 whole entry, looked up): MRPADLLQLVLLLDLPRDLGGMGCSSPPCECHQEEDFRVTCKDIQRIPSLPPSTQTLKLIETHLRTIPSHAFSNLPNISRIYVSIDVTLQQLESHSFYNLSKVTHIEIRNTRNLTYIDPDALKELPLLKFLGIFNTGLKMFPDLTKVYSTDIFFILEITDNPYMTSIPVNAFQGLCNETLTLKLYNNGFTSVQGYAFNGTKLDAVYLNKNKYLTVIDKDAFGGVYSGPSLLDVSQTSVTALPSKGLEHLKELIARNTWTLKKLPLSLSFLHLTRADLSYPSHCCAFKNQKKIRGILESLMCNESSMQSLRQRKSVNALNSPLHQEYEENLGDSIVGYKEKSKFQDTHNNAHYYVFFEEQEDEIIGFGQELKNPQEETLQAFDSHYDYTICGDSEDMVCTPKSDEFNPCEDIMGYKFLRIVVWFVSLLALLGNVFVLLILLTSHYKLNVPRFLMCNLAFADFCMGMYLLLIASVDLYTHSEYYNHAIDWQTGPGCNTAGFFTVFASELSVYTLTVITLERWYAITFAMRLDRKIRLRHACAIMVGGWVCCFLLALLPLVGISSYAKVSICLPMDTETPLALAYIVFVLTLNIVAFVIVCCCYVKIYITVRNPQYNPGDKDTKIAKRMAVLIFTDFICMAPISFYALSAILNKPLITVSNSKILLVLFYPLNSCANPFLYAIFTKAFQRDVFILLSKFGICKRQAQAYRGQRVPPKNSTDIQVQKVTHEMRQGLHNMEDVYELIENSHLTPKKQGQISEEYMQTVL
Luciferin 4-monooxygenase (Photinus pyralis), sequence (P08659 whole entry, looked up): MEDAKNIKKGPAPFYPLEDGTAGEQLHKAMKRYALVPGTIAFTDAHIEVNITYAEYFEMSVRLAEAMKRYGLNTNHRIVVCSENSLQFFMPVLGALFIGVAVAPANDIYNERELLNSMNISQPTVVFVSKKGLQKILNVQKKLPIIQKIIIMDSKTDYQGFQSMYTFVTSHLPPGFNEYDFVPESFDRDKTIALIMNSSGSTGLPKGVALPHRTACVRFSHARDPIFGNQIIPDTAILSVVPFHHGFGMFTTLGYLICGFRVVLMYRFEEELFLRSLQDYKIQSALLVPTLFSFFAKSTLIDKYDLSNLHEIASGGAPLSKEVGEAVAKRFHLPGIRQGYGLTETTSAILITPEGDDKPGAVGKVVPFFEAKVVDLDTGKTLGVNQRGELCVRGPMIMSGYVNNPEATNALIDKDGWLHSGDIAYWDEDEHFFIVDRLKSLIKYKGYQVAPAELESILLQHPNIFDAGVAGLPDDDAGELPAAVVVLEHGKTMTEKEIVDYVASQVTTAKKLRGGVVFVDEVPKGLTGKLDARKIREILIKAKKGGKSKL
Nuclear receptor subfamily 1 group I member 3 (Homo sapiens), sequence (Q14994 whole entry, looked up): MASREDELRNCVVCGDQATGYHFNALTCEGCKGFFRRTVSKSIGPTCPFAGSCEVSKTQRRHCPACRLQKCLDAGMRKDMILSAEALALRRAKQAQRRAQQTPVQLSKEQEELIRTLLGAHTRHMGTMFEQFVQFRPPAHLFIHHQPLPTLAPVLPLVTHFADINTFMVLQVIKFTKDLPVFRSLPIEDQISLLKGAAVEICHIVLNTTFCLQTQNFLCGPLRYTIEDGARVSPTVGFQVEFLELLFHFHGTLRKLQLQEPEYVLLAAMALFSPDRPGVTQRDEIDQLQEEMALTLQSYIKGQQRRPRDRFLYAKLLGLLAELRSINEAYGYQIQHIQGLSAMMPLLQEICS

NC(=O)c1ccc(N)cc1
inactive: Potency [1] | Potency [2] | outcome [3] | Potency [4] | Potency [5] | Potency [6] | Potency [7] | Potency [8] | Potency [9] | Potency [10] | Potency [11] | Potency [12] | Potency [13] | outcome [14]

CCCCCOC(=O)CCCCC
inactive: Potency [1] | Potency [2] | outcome [3] | Potency [4] | Potency [5] | Potency [6] | Potency [7] | Potency [8] | Potency [9] | Potency [10] | Potency [11] | Potency [12] | Potency [13] | outcome [14]

O=C(CCCN1CCC(O)(c2cccc(C(F)(F)F)c2)CC1)c1ccc(F)cc1
inactive: Potency [1] | Potency [2] | outcome [3] | Potency [4] | Potency [5] | outcome [15] | outcome [16] | outcome [17] | outcome [18] | outcome [19] | Potency [6] | Potency [7] | Potency [8] | Potency [9] | Potency [10] | Potency [11] | Potency [12] | outcome [14] | Potency [20]

COC(=O)[C@@H](N)Cc1ccc(O)c(O)c1
inactive: Potency [1] | Potency [2] | outcome [3] | Potency [4] | Potency [5] | outcome [15] | outcome [16] | outcome [17] | outcome [18] | outcome [19] | Potency [6] | Potency [7] | Potency [8] | Potency [9] | Potency [12] | Potency [13] | outcome [14] | Potency [20]

Cc1cccc(C)c1NC(=O)C(C)N (stereo not drawn)
inactive: Potency [1] | Potency [2] | outcome [3] | Potency [4] | Potency [5] | outcome [15] | outcome [16] | outcome [17] | outcome [18] | outcome [19] | Potency [6] | Potency [7] | Potency [8] | Potency [9] | Potency [10] | Potency [11] | Potency [12] | Potency [13] | outcome [14] | Potency [20]

COc1cc(C(=O)N2CCCCCCC2)cc(OC)c1OC
inactive: Potency [1] | Potency [2] | outcome [3] | Potency [4] | Potency [5] | Potency [6] | Potency [7] | Potency [8] | Potency [9] | Potency [10] | Potency [11] | Potency [12] | Potency [13] | outcome [14] | Potency [20]

COC(=O)c1ccc(C)cc1C1=NC(C)(C(C)C)C(=O)N1 (stereo not drawn)
inactive: Potency [1] | Potency [2] | outcome [3] | Potency [4] | Potency [5] | Potency [6] | Potency [7] | Potency [8] | Potency [9] | Potency [10] | Potency [11] | Potency [12] | Potency [13] | outcome [14]

CC(=O)CC(C)(C)C1CCCCC1
inactive: Potency [1] | Potency [2] | outcome [3] | Potency [4] | Potency [5] | Potency [6] | Potency [7] | Potency [8] | Potency [9] | Potency [10] | Potency [11] | Potency [12] | Potency [13] | outcome [14]

O=[N+]([O-])c1ccc(F)cc1F
inactive: Potency [1] | Potency [2] | outcome [3] | Potency [4] | Potency [5] | Potency [6] | Potency [7] | Potency [8] | Potency [9] | Potency [10] | Potency [11] | Potency [12] | Potency [13] | outcome [14]

c1cnc(N2CCN(Cc3ccc4c(c3)OCO4)CC2)nc1
inactive: Potency [1] | Potency [2] | outcome [3] | Potency [4] | Potency [5] | outcome [15] | outcome [18] | Potency [6] | Potency [7] | Potency [8] | Potency [9] | Potency [10] | Potency [11] | Potency [12] | Potency [20]

C[C@](N)(Cc1ccc(O)cc1)C(=O)O
inactive: activation [1] 8.62% [at 6.98 µM] | activity change, negative = cytotoxicity [2] 10.7% [at 6.97 µM] | activity change, negative = cytotoxicity [3] 0.103% [at 8.39 µM] | activity, negative = inhibition [4] -1.72% [at 8.39 µM] | activation [5] -0.945% [at 8.36 µM] | outcome [15] | outcome [16] | outcome [17] | outcome [18] | outcome [19] | viability change, negative = cytotoxic [6] 1.82% [at 8.39 µM] | activity change, negative = inhibition [7] 0.0392% [at 10.5 µM] | viability change, negative = cytotoxic [8] 11.1% [at 8.39 µM] | activity change, negative = cytotoxicity [9] 2.5% [at 8.39 µM] | viability change, negative = cytotoxic [12] -0.23% [at 8.39 µM] | activity, negative = inhibition [13] -1.66% [at 8.39 µM] | activation [14] -0.549% [at 8.39 µM] | activation [20] -7.31% [at 8.39 µM]

NC(CSCC(=O)O)C(=O)O (stereo not drawn)
inactive: Potency [1] | Potency [2] | outcome [3] | Potency [4] | Potency [5] | Potency [6] | Potency [7] | Potency [8] | Potency [9] | Potency [10] | Potency [11] | Potency [12] | Potency [13] | outcome [14]

C[C@H](NC(CCc1ccccc1)C(=O)O)C(=O)N1CCC[C@H]1C(=O)O (stereo partly drawn)
inactive: Potency [1] | Potency [2] | outcome [3] | Potency [4] | Potency [5] | outcome [15] | outcome [16] | outcome [17] | outcome [18] | outcome [19] | Potency [6] | Potency [7] | Potency [8] | Potency [9] | Potency [10] | Potency [11] | Potency [12] | Potency [13] | outcome [14] | Potency [20]

N=c1nc(N2CCCCC2)cc(N)n1O
inactive: Potency [1] | Potency [2] | outcome [3] | Potency [4] | Potency [5] | outcome [15] | outcome [18] | Potency [6] | Potency [7] | Potency [8] | Potency [9] | Potency [10] | Potency [11] | Potency [12] | Potency [20]

CCOC(=O)Nc1ccc(NCc2ccc(F)cc2)nc1N
inactive: Potency [1] | Potency [2] | outcome [3] | Potency [4] | Potency [5] | outcome [15] | outcome [16] | outcome [17] | outcome [18] | outcome [19] | Potency [6] | Potency [7] | Potency [8] | Potency [9] | Potency [10] | Potency [11] | Potency [12] | Potency [13] | outcome [14] | Potency [20]

CCCCCCOC(=O)CCCCC(=O)OCCCCCC
inactive: Potency [1] | Potency [2] | outcome [3] | Potency [4] | Potency [5] | Potency [6] | Potency [7] | Potency [8] | Potency [9] | Potency [10] | Potency [11] | Potency [12] | Potency [13] | outcome [14]
